Assay results from PubChem BioAssay (NCI).
The panel holds about 83,000 compounds, 20% with a hit somewhere; the sample as a whole holds those more often.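 Negative percent growth values reflect cell death: -40 means 40% of the cells present at the start died, and -100 means all died.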 Activity calls are given as the source filed them. The calls were made as follows: active = growth percent below 10; inactive = the rest.

These compounds were tested on HL-60(TB) leukemia (assay: NCI-60 one-dose screen, 48 h (100 = growth as untreated, 0 = no growth, -100 = all killed)). Details: 10 µM unless noted.
With `N#Cc1c(NC(=O)c2ccc(C(F)(F)F)cc2C(F)(F)F)sc2c1CCC(=O)C2` the growth was -24% (active).
With `CCOc1ccc(C(=O)NC(=S)Nc2ccc(S(N)(=O)=O)cc2)cc1` the growth was 103% [100 µM] (inactive).
In the case of `COc1cc2oc(-c3cccc(C(=O)Nc4ccc(Cl)cc4)c3)cc(=O)c2c(OCCNC(=O)CNC(=O)OC(C)(C)C)c1OC`, the growth is reported as 55.5% (inactive).
In the case of `COc1ccc(C(=O)COc2ccc(NC(=O)Nc3ccc(Cl)c(C(F)(F)F)c3)cc2)cc1`, the growth is reported as 19% (inactive).
With `Cc1cc(=O)oc2cc(OCCCCOc3ccc(/C=C/C(=O)Nc4cccc(Cl)c4)cc3)ccc12` the growth was 97.3% (inactive).
For `O=C(NNC(=O)c1ccc(OCc2nc3ccc(Cl)cc3[nH]2)cc1)Nc1ccc(Cl)c(C(F)(F)F)c1`, the growth was 74.8% (inactive).
`CN(C)CCCNC(=O)c1cc(NC(=O)c2cc(NC(=O)c3ccc(/C=C/c4ccccc4)cc3)cn2C)cn1C` was tested, and the growth was -37.7% (active).
In the case of `Cc1ccc(C(=O)NN2C(=O)/C(=C/C=C/c3ccc([N+](=O)[O-])o3)SC2=S)cc1`, the growth is reported as 2.23% (active).
For `Cc1cc(C(F)(F)F)ccc1C(=O)Nc1sc2c(c1C#N)CCC(=O)C2`, the growth was -14.5% (active).
`CN1CCN(c2ccc(C(=O)/C=C/c3ccc(C#N)cc3)cc2)CC1` was tested, and the growth was 65.1% (inactive).
For `C=C1CC[C@@H]2[C@]3(C)COC(c4ccccc4)O[C@@H]3CC[C@@]2(C)[C@@H]1C/C=C1/C(=O)OCC1OC(C)=O` (stereo not given in full), the growth was -52.4% (active).
`O=C(c1ccc(O)cc1)C1[C@H](c2ccccc2Br)[C@@H](c2ccccc2)NC12C(=O)Nc1ccccc12` (stereo not given in full) was tested, and the growth was 19.8% (inactive).
For `COc1ccc(C2N(c3ccc(Br)cc3)N=C(C(C)=O)N2[C@H]2[C@H](OC(C)=O)O[C@H](COC(C)=O)[C@@H](OC(C)=O)[C@@H]2OC(C)=O)cc1` (stereo not given in full), the growth was 23.7% (inactive).
For `CC1(c2ccccc2)NC(=O)N(CC(=O)Nc2ccc(C(=O)/C=C/c3ccccc3)cc2)C1=O` (stereo not given), the growth was 10.1% (inactive).
With `C=CCn1c(SCC(=O)Nc2ccc(C(=O)/C=C/c3ccccc3)cc2)nnc1-c1c[nH]c2ccccc12` the growth was 32.4% (inactive).
In the case of `Cn1cc(-c2cc(N)n3nc(-c4c[nH]c5ccc(Cl)cc45)cc3n2)c2cccnc21`, the growth is reported as -59.8% (active).
`COc1ccc2c(c1)c(-c1cc3nc(-c4cn(C)c5ncc(Br)cc45)cc(N)n3n1)cn2C` was tested, and the growth was -59.7% (active).
With `Fc1ccc(Nc2nnc(-c3c[nH]c4ccccc34)o2)cc1` the growth was 44.8% (inactive).
For `Cn1cc(-c2cc3nc(-c4c[nH]c5ccccc45)cc(N)n3n2)c2ccccc21`, the growth was -41.2% (active).
In the case of `O=C(c1ccc(F)cc1)C(c1c[nH]c2ccccc12)c1c[nH]c2ccccc12`, the growth is reported as 41.8% (inactive).
`O=C1N/C(=N\c2nccs2)S/C1=C\c1ccc([N+](=O)[O-])cc1` was tested, and the growth was 5.47% (active).
With `Cn1cc(/C=C(/SS/C(=C/c2cn(C)c3cccc(C(=O)O)c23)C(=O)O)C(=O)O)c2c(C(=O)O)cccc21` the growth was 99.2% (inactive).
For `C=C[C@@]12CN3CC[C@]1(O)[C@@](C(=O)OC)(CO2)c1[nH]c2ccccc2c1C3`, the growth was 20.5% (inactive).
In the case of `CC(C)C1=C[C@@]23CC[C@@H]4[C@](C)(CCC[C@]4(C)C(=O)NCc4ccccc4)[C@H]2C[C@@H]1[C@H]1C(=O)OC(=O)[C@H]13`, the growth is reported as 3.62% (active).
In the case of `COc1c(F)ccc(C(=O)Nc2ccc3nc(NC(=O)C4CCCN(S(=O)(=O)c5ccc(Cl)cc5)C4)sc3c2)c1F` (stereo not given), the growth is reported as 83.4% (inactive).
With `O=C(N/N=C/c1c[nH]c2ccccc12)Nc1ccccc1Cl` the growth was 0.912% (active).
For `NS(=O)(=O)c1ccc(-n2cc(-c3cccc(NC(=O)c4cc(C(F)(F)F)cc(C(F)(F)F)c4)c3)nn2)cc1`, the growth was 63.4% (inactive).
With `O=C1CC(c2ccc(I)cc2)OC2C=Cc3ccccc3C12` (stereo not given) the growth was 89% (inactive).
In the case of `COc1ccc(/C=C/c2n(Cc3ccc4ccccc4c3)c3ccccc3[n+]2Cc2ccc3ccccc3c2)cc1`, the growth is reported as -5.59% (active).
In the case of `CN(C)c1ccc(/C=C/c2nc3ccccc3c(=O)n2CC(=O)Nc2ccccc2)cc1`, the growth is reported as 91.8% (inactive).
`O=C(CSc1nnc(-c2ccc3nc(-c4ccc(Cl)cc4)[nH]c3c2)o1)Nc1ccc(Cl)cc1` was tested, and the growth was -20.9% (active).
With `COc1ccc(-n2c(NC(=O)N3CCN(C)CC3)c(C#N)c3ccccc32)cc1` the growth was 74.2% (inactive).
With `COc1ccc(NC2=C(I)C(=O)C(C)=C(C)C2=O)cc1` the growth was -35.7% (active).
For `CCCCN1C(=O)/C(=C\C(=O)c2cc3ccccc3oc2=O)c2ccccc21`, the growth was 74.8% (inactive).
With `COc1cc2oc(-c3cccc(C(=O)Nc4ccc(Cl)cc4)c3)cc(=O)c2c(OCCNC(=O)[C@@H](N)CO)c1OC` the growth was -29.2% (active).
With `Nc1nc(-c2ccccc2)c(N=Nc2ccc(Cl)cc2[N+](=O)[O-])s1` the growth was 83.8% (inactive).
With `CCCCCCCCCCCCCCCCCCCC(=O)NCCc1c[nH]c2ccc(OC(=O)CCCC(=O)OCCOOCCOOCCOOCCOOCCOOCCOOCCOOCCOOCCOOCCOOCCOOCCOC)cc12` the growth was -29.3% (active).
With `O=C(CSc1nnc(-c2c[nH]c3ccccc23)n1-c1ccccc1)Nc1ccc(C(=O)/C=C/c2cccc([N+](=O)[O-])c2)cc1` the growth was 86.8% (inactive).
With `O=C(/C=C/Nc1ccc(Cl)cc1)c1ccc2c(c1)Nc1ccccc1S2` the growth was 92.7% (inactive).
For `N#CCc1nnc(NC(=O)c2ccc(-n3c(=O)[nH]c4ccccc4c3=O)cc2)s1`, the growth was 86% (inactive).
